# Measured values as given in PubChem BioAssay.
# Active and inactive are the calls of the source.
# Legend:
# [1] = test system: PRMT1 (protein arginine N-methyltransferase 1); assay: PRMT1 binders on small-molecule microarrays, primary screen, biochemical, small-molecule microarray, 635 nm fluorescence (AID 1088); conditions: small-molecule microarray binding, higher = more signal;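 further: binding of Prmt1 protein to compounds spotted on small-molecule microarray slides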
# [2] = yeast growth modulation, basal conditions, primary screen, YJM789 clinical isolate, OD600, 24 h (AID 1089);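 further: growth of clinical yeast isolate S. cerevisiae YJM 789 seeded 1000 cells per well; test concentration not given here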; conditions: S. cerevisiae YJM789 growth, higher = more signal, called active from +8 up or from −8 down
# [3] = fission yeast growth modulation, primary screen, strain 972, OD600, 24 h, no modulator (AID 1090);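 further: basal condition with compound alone and no growth modifier present; test concentration not given here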; conditions: S. pombe 972 growth, higher = more signal, called active from +8 up or from −8 down
# [4] = S. cerevisiae growth modulation with rapamycin, primary screen, strain BY4716, OD600, 96 h (AID 1091); conditions: higher = more signal, called active from +8 up or from −8 down; further: test concentration not given here
# [5] = biological target: Torsin-1A-interacting protein 2 (Homo sapiens) (UniProt Q8NFQ8); assay: LULL1 binders on small-molecule microarray, primary screen, cell lysate, human LULL1 lysate, 635/667 nm fluorescence (AID 1092); conditions: hLULL1 lysate binding, 635 nm fluorescence, higher = more signal;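 further: probe is lysate of COS7 cells overexpressing human LULL1; score merges per-feature 667 nm fluorescence with signal-to-noise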
# [6] = E. coli growth modulation, two-sided OD650, primary screen, E. coli filamentation project, strain DRC41, 24 h (AID 1093); conditions: OD650, 24 h, higher = more signal, called active from +8 up or from −8 down;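 further: MC1000 strain lacking acrAB efflux and sulA so SOS filamentation is blocked; test concentration not given here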
# [7] = small-molecule microarray binders of probe aLefty2, primary screen, biochemical, biotinylated probe, 635/667 nm fluorescence (AID 1094); conditions: higher = more signal;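 further: score merges spot fluorescence near 667 nm with spot signal-to-noise ratio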
# [8] = test system: Noggin (protein binding on small-molecule microarray); assay: Noggin binders on small-molecule microarray, primary screen, biochemical, 635/667 nm fluorescence (AID 1095); conditions: 635 nm fluorescence, higher = more signal;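 further: score merges 667 nm feature fluorescence with signal to noise over triplicate slides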
# [9] = biological target: Neurogenic locus notch homolog protein 3 (Homo sapiens) (UniProt Q9UM47); assay: NOTCH3 binders on small-molecule microarray, primary screen, biochemical, 635/667 nm fluorescence (AID 1096); conditions: NOTCH3 binding, 635 nm fluorescence, higher = more signal
# [10] = small-molecule microarray binders of probe aEGFR, primary screen, biochemical, biotinylated probe, 635/667 nm fluorescence (AID 1097); conditions: higher = more signal;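 further: probe is a biotinylated anti-EGFR antibody binding compounds printed on slides; score combines fluorescence near 667 nm and signal to noise of each spot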
# [11] = test system: Plasmodium falciparum Sir2 (PF13_0152, Sir2A); assay: pfSir2 binders on small-molecule microarrays, primary screen, biochemical, small-molecule microarray, 635 nm fluorescence (AID 1098); conditions: small-molecule microarray binding, fluorescence 635 nm; higher = more signal;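 further: score merges spot fluorescence intensity with its signal-to-noise ratio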
# [12] = small-molecule microarray binders of probe aDKK1, primary screen, biochemical, biotinylated probe, 635/667 nm fluorescence (AID 1099); conditions: higher = more signal;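 further: score merges 667nm spot fluorescence with signal to noise across triplicate slides; reference of the scale not given here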
# [13] = small-molecule microarray binders of probe aCHRDL2, primary screen, biochemical, biotinylated probe, 635/667 nm fluorescence (AID 1100); conditions: higher = more signal
# [14] = splicing luciferase reporter signal modulators, primary screen, spliceosome inhibition project, cell-based, HEK293, splice +/- reporter (AID 1101); conditions: luminescence, 24 h, higher = more signal, called active from +8 up or from −8 down;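 further: HEK293 cells carrying a splicing-competent luciferase reporter gene; test concentration not given here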
# [15] = biological target: Fibroblast growth factor 10 (Homo sapiens) (UniProt O15520); assay: FGF10 binders on small-molecule microarrays, primary screen, biochemical, small-molecule microarray, 635 nm fluorescence (AID 1102); conditions: FGF10 binding, fluorescence 635 nm, higher = more signal
# [16] = test system: glycogen synthase kinase-3 (GSK3A per assay name; protocol says GSK3B); assay: GSK3 binders on small-molecule microarrays, primary screen, biochemical, small-molecule microarray, 635 nm fluorescence, GSK3A (AID 1103); conditions: small-molecule microarray binding, fluorescence 635 nm; higher = more signal; further: the record names both GSK3A and GSK3B
# [17] = biological target: Epidermal growth factor receptor (Homo sapiens) (UniProt P00533); assay: EGFR binders on small-molecule microarrays, primary screen, biochemical, small-molecule microarray, 635 nm fluorescence (AID 1104); conditions: EGFR binding, higher = more signal;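 further: score merges 667 nm emission intensity with spot signal to noise over triplicate slides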
# [18] = biological target: Follistatin-related protein 3 (Homo sapiens) (UniProt O95633); assay: FSTL3 binders on small-molecule microarrays, primary screen, biochemical, small-molecule microarray, 635 nm fluorescence (AID 1105); conditions: FSTL3 binding, higher = more signal;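 further: score merges emission near 667 nm and signal to noise per printed spot across three slides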
# [19] = biological target: Dickkopf-related protein 1 (Homo sapiens) (UniProt O94907); assay: DKK1 binders on small-molecule microarrays, primary screen, biochemical, small-molecule microarray, 635 nm fluorescence scan (AID 1106); conditions: DKK1 binding, higher = more signal;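 further: score merges emission near 667 nm with signal to noise over three replicate slides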
# [20] = test system: Inhibin beta A chain (activin A); assay: INHBA (activin A) binders on microarrays, primary screen, biochemical, small-molecule microarray, 635 nm fluorescence scan (AID 1107); conditions: small-molecule microarray binding, higher = more signal;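 further: mouse activin A protein probed at 4.33 µg/mL on printed slides; score merges bound-protein fluorescence near 667 nm with spot signal-to-noise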
# Chain of Epidermal growth factor receptor (Homo sapiens) (P00533 whole entry, looked up): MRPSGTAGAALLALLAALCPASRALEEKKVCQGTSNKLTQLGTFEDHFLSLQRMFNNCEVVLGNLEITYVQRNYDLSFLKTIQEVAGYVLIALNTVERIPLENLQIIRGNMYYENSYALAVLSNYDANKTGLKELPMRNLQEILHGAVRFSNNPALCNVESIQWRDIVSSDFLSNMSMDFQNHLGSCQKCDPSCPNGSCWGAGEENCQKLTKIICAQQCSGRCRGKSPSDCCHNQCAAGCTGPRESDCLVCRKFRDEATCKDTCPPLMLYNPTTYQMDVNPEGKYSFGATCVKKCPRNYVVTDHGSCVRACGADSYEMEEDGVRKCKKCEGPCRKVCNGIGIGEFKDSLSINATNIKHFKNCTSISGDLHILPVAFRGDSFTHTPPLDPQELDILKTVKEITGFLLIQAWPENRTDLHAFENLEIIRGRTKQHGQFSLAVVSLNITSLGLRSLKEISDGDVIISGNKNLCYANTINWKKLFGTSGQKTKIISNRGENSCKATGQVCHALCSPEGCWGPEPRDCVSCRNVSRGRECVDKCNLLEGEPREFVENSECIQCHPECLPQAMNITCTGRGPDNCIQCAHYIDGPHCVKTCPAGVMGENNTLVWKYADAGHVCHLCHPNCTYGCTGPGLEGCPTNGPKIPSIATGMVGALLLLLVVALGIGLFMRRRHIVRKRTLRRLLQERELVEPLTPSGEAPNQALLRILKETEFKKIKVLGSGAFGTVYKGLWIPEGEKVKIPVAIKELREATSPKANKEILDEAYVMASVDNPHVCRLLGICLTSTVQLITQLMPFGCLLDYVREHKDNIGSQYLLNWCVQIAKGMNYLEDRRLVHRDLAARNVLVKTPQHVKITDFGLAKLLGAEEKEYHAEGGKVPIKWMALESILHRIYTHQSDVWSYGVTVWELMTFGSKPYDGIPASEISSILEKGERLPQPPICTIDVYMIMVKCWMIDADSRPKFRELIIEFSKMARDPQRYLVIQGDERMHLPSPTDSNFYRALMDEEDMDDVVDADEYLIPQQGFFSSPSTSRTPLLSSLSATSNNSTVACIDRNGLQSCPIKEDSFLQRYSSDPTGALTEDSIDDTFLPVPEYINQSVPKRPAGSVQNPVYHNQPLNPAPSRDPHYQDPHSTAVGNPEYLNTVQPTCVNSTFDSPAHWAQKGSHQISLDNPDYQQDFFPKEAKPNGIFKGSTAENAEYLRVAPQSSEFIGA
# Chain of Neurogenic locus notch homolog protein 3 (Homo sapiens) (Q9UM47 whole entry, looked up): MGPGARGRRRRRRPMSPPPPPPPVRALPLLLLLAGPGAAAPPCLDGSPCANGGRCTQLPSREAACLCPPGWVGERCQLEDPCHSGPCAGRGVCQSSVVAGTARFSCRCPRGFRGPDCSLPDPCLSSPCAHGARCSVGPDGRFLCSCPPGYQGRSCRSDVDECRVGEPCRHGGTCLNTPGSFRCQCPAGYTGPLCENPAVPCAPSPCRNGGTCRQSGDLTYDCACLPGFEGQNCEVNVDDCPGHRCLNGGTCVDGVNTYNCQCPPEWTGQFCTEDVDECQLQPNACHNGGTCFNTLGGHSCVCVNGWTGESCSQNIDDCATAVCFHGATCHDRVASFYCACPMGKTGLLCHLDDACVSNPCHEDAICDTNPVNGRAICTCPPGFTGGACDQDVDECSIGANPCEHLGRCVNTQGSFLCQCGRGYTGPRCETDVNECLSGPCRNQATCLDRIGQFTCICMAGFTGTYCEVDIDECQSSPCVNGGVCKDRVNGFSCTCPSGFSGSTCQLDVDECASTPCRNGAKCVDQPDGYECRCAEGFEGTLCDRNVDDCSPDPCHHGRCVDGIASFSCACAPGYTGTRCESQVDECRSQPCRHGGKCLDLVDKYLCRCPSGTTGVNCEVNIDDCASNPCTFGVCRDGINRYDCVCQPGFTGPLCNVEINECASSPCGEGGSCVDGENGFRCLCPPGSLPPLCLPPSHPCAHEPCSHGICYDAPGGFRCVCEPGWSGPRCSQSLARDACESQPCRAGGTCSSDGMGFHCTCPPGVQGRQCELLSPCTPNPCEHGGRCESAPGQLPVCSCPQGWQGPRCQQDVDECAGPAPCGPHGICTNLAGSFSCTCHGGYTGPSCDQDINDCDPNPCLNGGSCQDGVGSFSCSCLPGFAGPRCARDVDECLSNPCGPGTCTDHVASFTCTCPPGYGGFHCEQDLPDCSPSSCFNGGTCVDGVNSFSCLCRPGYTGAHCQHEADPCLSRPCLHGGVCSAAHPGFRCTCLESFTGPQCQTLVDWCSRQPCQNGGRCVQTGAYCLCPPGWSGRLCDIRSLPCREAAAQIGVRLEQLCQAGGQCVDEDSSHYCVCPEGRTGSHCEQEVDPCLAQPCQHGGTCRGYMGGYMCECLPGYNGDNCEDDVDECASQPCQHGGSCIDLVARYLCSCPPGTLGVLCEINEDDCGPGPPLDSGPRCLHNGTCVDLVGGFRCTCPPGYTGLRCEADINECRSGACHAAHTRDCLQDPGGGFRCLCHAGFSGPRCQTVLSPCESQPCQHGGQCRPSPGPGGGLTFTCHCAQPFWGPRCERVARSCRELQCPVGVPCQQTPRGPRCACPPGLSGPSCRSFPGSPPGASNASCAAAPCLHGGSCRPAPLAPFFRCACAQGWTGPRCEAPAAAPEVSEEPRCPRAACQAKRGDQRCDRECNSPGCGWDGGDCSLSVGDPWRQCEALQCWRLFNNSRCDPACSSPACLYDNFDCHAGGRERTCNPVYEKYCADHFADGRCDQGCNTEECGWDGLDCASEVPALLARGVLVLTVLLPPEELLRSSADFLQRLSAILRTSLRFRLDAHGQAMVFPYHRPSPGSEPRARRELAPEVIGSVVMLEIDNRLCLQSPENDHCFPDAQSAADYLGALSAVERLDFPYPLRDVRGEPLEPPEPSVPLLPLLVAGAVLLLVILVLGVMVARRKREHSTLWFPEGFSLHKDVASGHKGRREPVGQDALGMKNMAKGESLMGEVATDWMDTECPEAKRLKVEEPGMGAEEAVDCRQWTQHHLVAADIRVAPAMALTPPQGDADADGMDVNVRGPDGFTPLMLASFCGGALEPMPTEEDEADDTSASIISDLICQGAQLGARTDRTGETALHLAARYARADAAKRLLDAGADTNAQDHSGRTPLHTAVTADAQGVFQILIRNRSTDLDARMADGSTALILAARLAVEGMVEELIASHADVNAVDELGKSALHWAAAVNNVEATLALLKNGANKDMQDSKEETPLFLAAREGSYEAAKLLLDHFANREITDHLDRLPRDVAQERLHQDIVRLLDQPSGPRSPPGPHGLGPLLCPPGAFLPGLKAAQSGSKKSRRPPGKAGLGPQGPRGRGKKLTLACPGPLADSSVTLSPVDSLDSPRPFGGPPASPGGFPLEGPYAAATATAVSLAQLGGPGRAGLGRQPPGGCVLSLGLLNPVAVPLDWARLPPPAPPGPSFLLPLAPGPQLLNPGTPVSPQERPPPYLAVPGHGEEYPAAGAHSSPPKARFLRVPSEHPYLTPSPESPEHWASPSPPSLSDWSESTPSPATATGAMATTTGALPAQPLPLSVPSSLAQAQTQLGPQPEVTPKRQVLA
# Chain of Torsin-1A-interacting protein 2 (Homo sapiens) (Q8NFQ8 whole entry, looked up): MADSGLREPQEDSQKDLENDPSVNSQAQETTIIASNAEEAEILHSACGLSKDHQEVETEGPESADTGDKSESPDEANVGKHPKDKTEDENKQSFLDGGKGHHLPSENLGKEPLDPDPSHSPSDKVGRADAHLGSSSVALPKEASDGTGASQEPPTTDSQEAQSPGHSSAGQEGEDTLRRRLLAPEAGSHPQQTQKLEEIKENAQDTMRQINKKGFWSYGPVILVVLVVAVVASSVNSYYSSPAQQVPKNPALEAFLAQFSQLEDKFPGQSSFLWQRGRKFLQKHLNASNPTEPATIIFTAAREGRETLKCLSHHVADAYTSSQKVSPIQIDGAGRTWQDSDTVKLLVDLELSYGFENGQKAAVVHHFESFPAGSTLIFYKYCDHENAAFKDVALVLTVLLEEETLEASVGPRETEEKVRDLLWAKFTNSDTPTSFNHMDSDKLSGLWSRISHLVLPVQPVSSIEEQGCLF
# Chain of Dickkopf-related protein 1 (Homo sapiens) (O94907 whole entry, looked up): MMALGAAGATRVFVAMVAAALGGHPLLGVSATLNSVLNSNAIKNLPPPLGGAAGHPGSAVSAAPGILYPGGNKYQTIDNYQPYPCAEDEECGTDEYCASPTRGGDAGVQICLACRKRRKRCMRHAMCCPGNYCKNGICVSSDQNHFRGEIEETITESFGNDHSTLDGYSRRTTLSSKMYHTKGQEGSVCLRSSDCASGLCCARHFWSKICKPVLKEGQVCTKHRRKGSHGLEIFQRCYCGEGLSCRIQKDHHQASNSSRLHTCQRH
# Chain of Fibroblast growth factor 10 (Homo sapiens) (O15520 whole entry, looked up): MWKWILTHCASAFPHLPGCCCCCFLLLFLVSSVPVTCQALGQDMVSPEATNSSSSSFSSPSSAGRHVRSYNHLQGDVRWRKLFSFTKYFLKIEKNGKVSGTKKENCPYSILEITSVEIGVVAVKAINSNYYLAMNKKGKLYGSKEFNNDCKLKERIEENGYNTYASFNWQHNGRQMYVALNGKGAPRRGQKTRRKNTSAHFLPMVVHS
# Chain of Follistatin-related protein 3 (Homo sapiens) (O95633 whole entry, looked up): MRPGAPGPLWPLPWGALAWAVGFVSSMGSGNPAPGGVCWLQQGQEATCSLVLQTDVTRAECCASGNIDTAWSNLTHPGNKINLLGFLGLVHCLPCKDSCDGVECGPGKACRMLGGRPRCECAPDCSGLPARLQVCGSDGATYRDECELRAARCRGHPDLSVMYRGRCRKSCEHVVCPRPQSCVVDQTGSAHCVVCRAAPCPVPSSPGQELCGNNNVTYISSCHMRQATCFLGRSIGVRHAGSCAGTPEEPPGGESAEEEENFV
SMILES,composite z-score [1],z-score [2],z-score [3],z-score [4],composite z-score [5],z-score [6],composite z-score [7],composite z-score [8],composite z-score [9],composite z-score [10],composite z-score [11],composite z-score [12],composite z-score [13],z-score [14],composite z-score [15],composite z-score [16],composite z-score [17],composite z-score [18],composite z-score [19],composite z-score [20]
[N-]=[N+]=Nc1ccccc1[C@H]1OC(c2ccc(OCCCO)cc2)=N[C@@]1(Cc1ccccc1)C(=O)NCC(O)CO (stereo not given in full),1.02,-0.858 (inactive),-1.13 (inactive),0.617 (inactive),3.52,0.824 (inactive),0.109,0.0821,0.206,-0.0226,0.315,0.78,0.981,-0.562 (inactive),-0.0795,0.0637,-0.942,-0.283,-0.535,0.647
CC(C)C(O)C1C=CC2C(=O)NC(=O)C2N1Nc1ccccn1 (stereo not given),0.522,1.02 (inactive),1.68 (inactive),0.56 (inactive),1.92,-0.847 (inactive),0.0894,-0.0878,0.301,-0.109,1.09,0.886,0.542,1.02 (inactive),0.109,0.352,-0.216,0.401,-0.0362,1.4
CC(C)=CCCC(C)=CC(O)C1C=CC2C(=O)NC(=O)C2N1Nc1ccc(Cl)cc1Cl (stereo not given),0.258,-0.835 (inactive),-4.51 (inactive),0.279 (inactive),2.31,-2.06 (inactive),0.17,-0.218,0.845,-0.0904,0.44,0.34,0.992,1.22 (inactive),0.499,0.0742,0.542,1.1,0.153,1.44
CCOC(=O)C[C@H]1[C@H](OC(=O)c2ccccc2-c2ccccc2)[C@@H](NC(=O)c2ccc3ccccc3c2)c2cc(OCCCO)ccc2N1C(=O)Cc1ccc(OC)cc1,-0.793,-0.97 (inactive),-0.446 (inactive),-0.248 (inactive),0.276,-0.904 (inactive),-0.281,-0.206,-0.626,0.0004,-0.332,0.29,0.58,-0.897 (inactive),0.125,-0.914,-0.201,-0.517,0.225,0.892
O=C1N(CCS(=O)(=O)c2ccccc2)c2ccccc2C[C@]12N=C(c1ccc(OCCCO)cc1)O[C@@H]2c1ccccc1,1.48,2.51 (inactive),0.762 (inactive),4.39 (inactive),3.12,0.568 (inactive),0.225,0.83,1.09,-0.164,1.23,0.924,0.775,0.276 (inactive),1.02,1.19,0.468,1.34,1.01,0.865
C[N+](C)(C)CCCC[C@@H]1NC(=O)[C@H]2C[C@@H](C(=O)NCCCCCNC(=O)CS)[C@@H](c3cccc(OCCO)c3)N2C1=O,-0.248,-0.802 (inactive),-0.693 (inactive),-0.451 (inactive),1.36,0.469 (inactive),-0.152,0.378,-0.36,-0.127,1.57,0.242,0.47,1.12 (inactive),-0.166,0.272,0.412,-0.664,0.0501,0.761
NC(=O)N1C(=O)C2C(C1=O)C1C=C(CCCO)C2C(C2CC2)N1Cc1sc2ccccc2c1Cl (stereo not given),1.56,-0.425 (inactive),-2.48 (inactive),-1.63 (inactive),2.14,0.792 (inactive),0.0819,0.355,1.13,-0.0697,0.903,-0.129,0.256,1.01 (inactive),1.15,1.09,-0.271,0.808,0.158,0.303
[N-]=[N+]=Nc1ccccc1C[C@@]1(C(=O)NCc2ccccc2)N=C(c2ccc(OCCCO)cc2)O[C@@H]1c1ccccc1N=[N+]=[N-],1.58,-0.642 (inactive),-0.468 (inactive),5.27 (inactive),1.69,0.0498 (inactive),0.469,1.2,0.762,0.0883,1.07,0.61,1.01,-0.457 (inactive),1.1,0.913,0.0359,0.309,-0.0102,1.04
COc1cc(C(O)C2C=CC3C(=O)N(c4ccccc4)C(=O)C3N2Nc2ccccc2)cc(OC)c1OC (stereo not given),1.54,-0.722 (inactive),0.82 (inactive),-0.205 (inactive),3.71,-0.651 (inactive),0.228,-0.124,1.03,0.0473,1.27,1.03,1.13,1.28 (inactive),1.25,1.31,-0.304,1.07,-0.586,0.484
CC(C)=C1C(=O)C(c2ccccc2)=C2CN3C(=O)N(CCc4ccccc4)C(=O)[C@]3(C)[C@H]21,-0.638,-0.37 (inactive),-0.262 (inactive),1.48 (inactive),1.19,-1.27 (inactive),0.211,-0.335,0.451,-0.0251,1.27,0.915,1.13,1.15 (inactive),0.139,-0.701,-0.276,-0.0755,-0.538,1.02
